Assay results as given in the supplement of paper PMC10849652.
Of roughly 7,900 targets only a part is listed; those with a hit were picked by preference. About 0.6% of all pairs of compound and target were hits. Unmarked numbers belong to inactive results.

Compound: Cc1sc2c(c1C)C(c1ccc(Cl)cc1)=N[C@@H](CC(=O)OC(C)(C)C)c1nnc(C)n1-2
Assay: log2 fold change, soluble protein after heating vs DMSO (PISA); higher = thermal stabilisation; K562 cells, 10 uM, 30 min; active = over 0.2 and 3.5 SD of the protein, either way, in both replicates (recomputed)
How it was run: (§1)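 Soluble protein was quantified by TMTpro 16plex LC-MS/MS after channel sums were equalised. It was obtained as the supernatant after 21,000xg for 90 min from pooled aliquots of K562 cells (2×10^6 cells/mL, 10 μM compound, 30 min) heated for 3 min across 48°C-58°C and extracted in PBS with 0.5% NP-40 at 4°C. Thermal stability values are relative to control samples and come from duplicates. They are given as log2 fold changes.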

Sequence of UniProt Q9NW08 (Q9NW08 whole entry, looked up): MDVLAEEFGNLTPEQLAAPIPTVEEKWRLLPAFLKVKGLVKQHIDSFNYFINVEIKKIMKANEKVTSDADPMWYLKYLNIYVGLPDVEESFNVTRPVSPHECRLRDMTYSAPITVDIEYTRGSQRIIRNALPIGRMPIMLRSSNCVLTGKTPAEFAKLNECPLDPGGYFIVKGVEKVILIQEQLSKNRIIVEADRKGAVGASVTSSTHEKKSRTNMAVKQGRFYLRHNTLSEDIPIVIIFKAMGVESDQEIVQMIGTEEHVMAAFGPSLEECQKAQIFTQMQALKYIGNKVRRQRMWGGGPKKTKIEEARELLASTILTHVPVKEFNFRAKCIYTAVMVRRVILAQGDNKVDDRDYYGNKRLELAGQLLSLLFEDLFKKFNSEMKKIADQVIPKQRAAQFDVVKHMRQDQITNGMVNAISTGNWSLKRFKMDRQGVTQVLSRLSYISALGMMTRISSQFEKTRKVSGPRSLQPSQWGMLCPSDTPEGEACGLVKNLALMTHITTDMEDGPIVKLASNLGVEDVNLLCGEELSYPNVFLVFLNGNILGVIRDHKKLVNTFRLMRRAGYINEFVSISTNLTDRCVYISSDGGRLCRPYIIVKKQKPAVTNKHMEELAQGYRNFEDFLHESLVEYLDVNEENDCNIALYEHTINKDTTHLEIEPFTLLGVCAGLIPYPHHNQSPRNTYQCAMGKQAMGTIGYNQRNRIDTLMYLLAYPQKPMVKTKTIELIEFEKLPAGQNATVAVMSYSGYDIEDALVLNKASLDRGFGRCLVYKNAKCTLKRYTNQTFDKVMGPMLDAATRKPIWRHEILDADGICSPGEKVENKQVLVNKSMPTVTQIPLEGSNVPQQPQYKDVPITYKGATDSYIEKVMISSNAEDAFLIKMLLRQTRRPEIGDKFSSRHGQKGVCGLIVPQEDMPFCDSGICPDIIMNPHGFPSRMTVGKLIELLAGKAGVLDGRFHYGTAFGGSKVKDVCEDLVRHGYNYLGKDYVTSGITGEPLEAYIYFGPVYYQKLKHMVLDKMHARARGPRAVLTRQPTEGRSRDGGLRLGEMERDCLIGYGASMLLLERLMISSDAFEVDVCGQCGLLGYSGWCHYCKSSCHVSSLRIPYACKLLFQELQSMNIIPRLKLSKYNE
Sequence of UniProt Q9H814 (Q9H814 whole entry, looked up): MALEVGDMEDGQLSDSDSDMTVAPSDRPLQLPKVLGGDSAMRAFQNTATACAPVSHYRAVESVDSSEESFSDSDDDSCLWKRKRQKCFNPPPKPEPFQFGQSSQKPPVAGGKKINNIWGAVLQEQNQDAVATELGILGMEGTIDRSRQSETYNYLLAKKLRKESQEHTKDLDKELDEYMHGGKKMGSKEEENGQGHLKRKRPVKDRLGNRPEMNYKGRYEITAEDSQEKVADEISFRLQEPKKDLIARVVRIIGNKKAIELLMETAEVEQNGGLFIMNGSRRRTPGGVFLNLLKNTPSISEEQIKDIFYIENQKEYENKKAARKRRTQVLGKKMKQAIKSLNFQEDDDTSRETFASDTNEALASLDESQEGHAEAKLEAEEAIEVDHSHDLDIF
Sequence of UniProt Q99575 (Q99575 whole entry, looked up): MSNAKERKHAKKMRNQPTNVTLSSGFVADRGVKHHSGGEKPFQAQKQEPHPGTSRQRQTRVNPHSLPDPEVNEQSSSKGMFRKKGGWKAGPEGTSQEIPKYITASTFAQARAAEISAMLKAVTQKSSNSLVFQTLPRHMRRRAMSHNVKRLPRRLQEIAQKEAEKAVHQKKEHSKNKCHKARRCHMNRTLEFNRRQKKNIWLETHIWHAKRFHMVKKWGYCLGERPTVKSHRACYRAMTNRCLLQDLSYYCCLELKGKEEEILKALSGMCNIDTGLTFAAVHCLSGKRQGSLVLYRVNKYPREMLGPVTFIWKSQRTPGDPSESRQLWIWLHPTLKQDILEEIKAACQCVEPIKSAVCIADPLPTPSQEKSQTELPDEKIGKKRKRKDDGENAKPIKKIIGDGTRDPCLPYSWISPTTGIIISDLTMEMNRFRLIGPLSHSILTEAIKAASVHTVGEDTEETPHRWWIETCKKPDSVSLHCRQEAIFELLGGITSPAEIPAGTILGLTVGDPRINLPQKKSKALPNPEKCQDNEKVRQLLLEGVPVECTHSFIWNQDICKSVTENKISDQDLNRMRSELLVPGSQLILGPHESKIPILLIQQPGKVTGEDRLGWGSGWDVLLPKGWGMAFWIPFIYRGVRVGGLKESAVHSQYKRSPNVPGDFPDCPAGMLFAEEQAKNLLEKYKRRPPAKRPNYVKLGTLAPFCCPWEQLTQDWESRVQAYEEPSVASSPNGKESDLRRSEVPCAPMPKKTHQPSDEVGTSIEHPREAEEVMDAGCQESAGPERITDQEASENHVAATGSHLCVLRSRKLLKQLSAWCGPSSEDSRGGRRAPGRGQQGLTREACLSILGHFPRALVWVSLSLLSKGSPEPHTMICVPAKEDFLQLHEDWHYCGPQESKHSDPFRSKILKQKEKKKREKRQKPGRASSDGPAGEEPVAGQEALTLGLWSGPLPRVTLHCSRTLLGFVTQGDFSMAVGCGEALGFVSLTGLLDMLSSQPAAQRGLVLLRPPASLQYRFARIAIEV
Sequence of UniProt Q16401 (Q16401 whole entry, looked up): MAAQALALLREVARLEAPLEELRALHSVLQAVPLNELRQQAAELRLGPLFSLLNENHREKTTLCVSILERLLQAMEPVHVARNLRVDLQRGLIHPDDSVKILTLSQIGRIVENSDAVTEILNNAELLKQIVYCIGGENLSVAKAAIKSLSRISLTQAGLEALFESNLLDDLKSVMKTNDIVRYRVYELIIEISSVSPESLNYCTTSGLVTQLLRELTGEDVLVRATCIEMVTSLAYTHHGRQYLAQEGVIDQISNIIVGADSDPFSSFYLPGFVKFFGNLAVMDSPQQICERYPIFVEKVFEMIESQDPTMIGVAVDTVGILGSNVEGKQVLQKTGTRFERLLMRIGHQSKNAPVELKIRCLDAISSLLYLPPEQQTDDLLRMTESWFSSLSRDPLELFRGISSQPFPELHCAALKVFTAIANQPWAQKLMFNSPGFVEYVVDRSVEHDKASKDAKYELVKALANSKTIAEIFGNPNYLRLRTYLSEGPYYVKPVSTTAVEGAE
Sequence of UniProt Q15172 (Q15172 whole entry, looked up): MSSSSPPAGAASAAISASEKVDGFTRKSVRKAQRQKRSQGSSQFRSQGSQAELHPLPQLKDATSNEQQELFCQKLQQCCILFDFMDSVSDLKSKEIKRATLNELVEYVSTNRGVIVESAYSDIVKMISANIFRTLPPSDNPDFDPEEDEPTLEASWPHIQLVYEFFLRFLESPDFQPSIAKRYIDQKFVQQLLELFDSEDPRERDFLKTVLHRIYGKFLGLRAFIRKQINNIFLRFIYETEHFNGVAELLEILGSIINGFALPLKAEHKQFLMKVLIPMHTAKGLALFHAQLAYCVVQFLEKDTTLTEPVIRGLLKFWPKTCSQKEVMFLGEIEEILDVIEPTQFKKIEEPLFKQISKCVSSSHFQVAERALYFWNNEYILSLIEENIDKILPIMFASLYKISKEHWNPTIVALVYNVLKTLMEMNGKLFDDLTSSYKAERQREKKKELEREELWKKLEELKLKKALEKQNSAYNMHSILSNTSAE
Sequence of UniProt Q14671 (Q14671 whole entry, looked up): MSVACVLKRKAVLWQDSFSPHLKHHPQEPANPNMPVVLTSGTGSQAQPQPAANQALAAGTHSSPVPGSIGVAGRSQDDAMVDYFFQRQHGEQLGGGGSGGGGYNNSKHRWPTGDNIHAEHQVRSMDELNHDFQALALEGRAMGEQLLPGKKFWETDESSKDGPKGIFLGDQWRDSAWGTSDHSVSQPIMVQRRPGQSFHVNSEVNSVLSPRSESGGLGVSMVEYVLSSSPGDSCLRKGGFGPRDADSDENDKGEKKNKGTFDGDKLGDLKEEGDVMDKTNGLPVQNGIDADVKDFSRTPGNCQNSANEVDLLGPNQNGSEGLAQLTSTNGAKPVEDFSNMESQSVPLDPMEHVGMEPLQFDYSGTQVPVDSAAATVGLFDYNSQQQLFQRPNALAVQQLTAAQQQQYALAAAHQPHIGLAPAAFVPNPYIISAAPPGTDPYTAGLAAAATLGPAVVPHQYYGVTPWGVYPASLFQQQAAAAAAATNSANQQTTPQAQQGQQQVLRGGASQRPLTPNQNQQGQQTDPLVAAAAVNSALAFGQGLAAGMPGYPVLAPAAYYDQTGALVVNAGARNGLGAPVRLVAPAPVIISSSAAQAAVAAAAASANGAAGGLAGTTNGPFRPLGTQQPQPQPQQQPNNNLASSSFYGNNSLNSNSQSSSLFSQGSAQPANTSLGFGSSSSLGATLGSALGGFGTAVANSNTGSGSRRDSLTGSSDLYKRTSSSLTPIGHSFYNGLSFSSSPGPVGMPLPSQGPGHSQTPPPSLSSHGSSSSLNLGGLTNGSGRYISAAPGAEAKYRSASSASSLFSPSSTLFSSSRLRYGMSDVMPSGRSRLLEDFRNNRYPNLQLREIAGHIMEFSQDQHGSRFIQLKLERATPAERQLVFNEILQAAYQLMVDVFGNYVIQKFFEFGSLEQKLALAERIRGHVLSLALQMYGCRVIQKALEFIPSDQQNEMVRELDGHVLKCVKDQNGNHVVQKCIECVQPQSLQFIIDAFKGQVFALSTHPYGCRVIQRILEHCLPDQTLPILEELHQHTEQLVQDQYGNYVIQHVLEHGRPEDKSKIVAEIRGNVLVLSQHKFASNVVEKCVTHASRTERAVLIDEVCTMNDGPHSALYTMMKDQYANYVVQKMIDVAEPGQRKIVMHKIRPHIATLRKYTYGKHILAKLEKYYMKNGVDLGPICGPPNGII
Sequence of UniProt P25788 (P25788 whole entry, looked up): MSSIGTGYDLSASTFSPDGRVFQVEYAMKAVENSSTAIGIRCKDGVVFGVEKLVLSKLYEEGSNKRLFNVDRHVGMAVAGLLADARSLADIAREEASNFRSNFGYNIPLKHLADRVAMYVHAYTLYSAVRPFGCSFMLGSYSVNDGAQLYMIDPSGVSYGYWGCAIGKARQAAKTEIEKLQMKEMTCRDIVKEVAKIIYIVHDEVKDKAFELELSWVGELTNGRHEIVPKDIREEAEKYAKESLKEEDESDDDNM

Target	log2 fold change
PSMA3 (UniProt P25788)	-0.036
PHAX (UniProt Q9H814)	-0.024
PPP2R5A (UniProt Q15172)	-0.08
PSMD5 (UniProt Q16401)	-0.006
PUM1 isoform 3 (UniProt Q14671)	0.025
PDE4DIP isoform 4 (UniProt Q5VU43)	-0.023
POLR3B (UniProt Q9NW08)	0.04
POP1 (UniProt Q99575)	0.017

Compound: c1ccc([C@@H]2C[C@H]2NC2CCNCC2)cc1
Assay: as above
How it was run: as §1

Target	log2 fold change
PPP1R12A (UniProt O14974)	-0.008
PUF60 isoform 2 (UniProt Q9UHX1)	-0.079
PTGES3 (UniProt Q15185)	-0.063
PMM2 (UniProt O15305)	0.009
POLR2A (UniProt P24928)	-0.059
PTRH2 (UniProt Q9Y3E5)	-0.02
PIK3C3 (UniProt Q8NEB9)	-0.01
PRKAG1 isoform 3 (UniProt P54619)	-0.017
POLR2K (UniProt P53803)	-0.056
PCYT1A (UniProt P49585)	0.019
PPIL2 (UniProt Q13356)	-0.011
PTP4A1 (UniProt Q93096)	-0.031
PIP4P1 isoform 2 (UniProt Q86T03)	0.05
PCLAF (UniProt Q15004)	0.07
PBX2 (UniProt P40425)	-0.016
POLR2E (UniProt P19388)	-0.06

Target	log2 fold change
PNPLA8 (UniProt Q9NP80)	0.024
POM121 (UniProt Q96HA1)	-0.002
PDLIM7 (UniProt Q9NR12)	-0.011
PRKACA (UniProt P17612)	0.035
POGLUT1 (UniProt Q8NBL1)	0.015
PCYT1B (UniProt Q9Y5K3)	0.034
PIP4K2B (UniProt P78356)	-0.026
PSMA3 (UniProt P25788)	-0.029
PHAX (UniProt Q9H814)	0.022
PPP2R5A (UniProt Q15172)	-0.08
PSMD5 (UniProt Q16401)	-0.001
PUM1 isoform 3 (UniProt Q14671)	-0.049
PDE4DIP isoform 4 (UniProt Q5VU43)	-0.011
POLR3B (UniProt Q9NW08)	-0.046
POP1 (UniProt Q99575)	-0.01
